From PubChem BioAssay (NCATS)
Results filed as inconclusive are left out. Where a call stands in place of a potency, no number is given. Calls of active or inactive are those of the source. Calls follow the shape of the dose curve; as a rule, active = well fitted cell-killing curve with a large enough effect; inconclusive = small, poorly fitted or top-dose-only effect; inactive = flat fitted curve, though single readings scatter.

Experiment: Cell Viability - N2a (AID 540);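 also: cells exposed to compound for 40 h at 37 °C; nearly all actives have a fitted effect of over 45% in size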
Details: N2a mouse neuroblastoma cell viability; activity change, negative = cytotoxicity: at 92.2 µM (top of the series)
Source text: NIH Chemical Genomics Center [NCGC]
NIH Molecular Libraries Screening Centers Network [MLSCN]
National Institutes of Environmental Health Sciences [NIEHS]
National Toxicology Program [NTP]
We have developed a 1536-well cell-based assay for quantitative high throughput screening (qHTS) against a number of cell lines to determine in vitro cytotoxicity of small molecules. This particular assay uses the N2a cell line which is derived from mouse neuroblastoma.
NCGC Assay Protocol Summary:
The CellTiter-Glo luminescent cell viability assay (Promega) is a homogeneous method to measure the number of viable cells in culture. The end point readout of this assay is based on quantitation of intracellular ATP, an indicator of metabolic activity, using the luciferase reaction. Luciferase catalyzes the oxidation of beetle Luciferin to oxyluciferin and light in the presence of ATP. The luminescent signal is proportional to amount of ATP present.
Using the CellTiter-Glo luminescent cell viability assay, the amount of cellular ATP was measured in the N2a cell line with complete culture medium following compound treatment for 40 hours. The assay was performed in opaque white Kalypsys 1536-well plates. In the screen, tamoxifen and doxorubicin were used as positive controls. Library compounds were measured for their ability to cause acute toxicity in the cell line, as reflected by a decrease in intracellular ATP levels, in a concentration-dependent manner. […] AC50 values were determined from concentration-response data modeled with the standard Hill equation.
qHTS protocol for CellTiter Glo N2a cellular assay
[Step] [Parameter] [Value] [Description]
1. Reagent; 5 uL; 1500 N2a cells/well
2. Time; 5 hr; 37 °C incubation
4. Controls; 23 nL; Tamoxifen 0.34 uM to 100 uM & Doxorubicin 0.02 nM to 100 uM
5. Time; 40 hr; 37 °C incubation
6. Reagent; 5 uL; CellTiter Glo reagent
7. Time; 20 min; Room Temperature
8. Detection; Luminescence; Viewlux plate reader
Keywords: cell viability, cytotoxicity, N2a cell line, luminescence, NTPHTS, NTPHTS_NCGC, NIEHS, EPA, DSSTox, MLSMR, MLSCN, NIH Roadmap, qHTS, NCGC

SMILES | Potency | activity change, negative = cytotoxicity
Cc1cc(N=Nc2ccccc2C)ccc1N | inactive | –
O=C(O)CCl | inactive | –
O=[N+]([O-])c1ccc(Cl)cc1 | inactive | –
Cc1ccc(N)cc1C | inactive | –
CC12CC1(C)C(=O)N(c1cc(Cl)cc(Cl)c1)C2=O (stereo not given) | inactive | –
O=[N+]([O-])c1c(Cl)c(Cl)c(Cl)c(Cl)c1Cl | inactive | –
CN(C)C(=O)Cl | inactive | –
C=CCOCC1CO1 (stereo not given) | inactive | –
CC(C#N)CCC#N (stereo not given) | inactive | –
Nc1ccc(-c2ccc(N)c(Cl)c2)cc1Cl | inactive | –
O=C(O)C(Cl)Br (stereo not given) | inactive | –
c1ccoc1 | inactive | –
CCC/C=N/O | inactive | –
OCC(Cl)CCl (stereo not given) | inactive | –
Brc1cccc(-c2ccccc2)c1 | inactive | –
ClCC(Cl)Cl | inactive | –
CCCCCCCCCCCCCl | inactive | –
CC(C)(OOC(C)(C)c1ccccc1)c1ccccc1 | inactive | –
C=CCO | inactive | –
O=C(O)c1cccc(Cl)c1 | inactive | –

SMILES | Potency | activity change, negative = cytotoxicity
CCOS(C)(=O)=O | inactive | –
COc1ccccc1N | inactive | –
CCCN(CCC)c1c([N+](=O)[O-])cc(C(F)(F)F)cc1[N+](=O)[O-] | inactive | –
COC(C)(C)C | inactive | –
S=C1NCCN1 | inactive | –
Cc1cccc(N)c1C | inactive | –
ClCCOCCCl | inactive | –
CCCC[N+](=O)[O-] | inactive | –
COc1ccc(C=O)cc1 | inactive | –
Cc1cc(C)cc(OP(=O)(Oc2cc(C)cc(C)c2)Oc2cc(C)cc(C)c2)c1 | – | -83.5% (active)
Nc1ccc(Cl)c(Cl)c1 | inactive | –
C/C=C/C=O | inactive | –
C=C(Cl)CCl | inactive | –
CCC#N | inactive | –
C=CC(=O)OCC(CC)CCCC (stereo not given) | inactive | –
O=C(O)C(Br)Br | inactive | –
O=[N+]([O-])c1ccc2c3c(cccc13)CC2 | inactive | –
ClCC(Cl)CCl | inactive | –
O=[N+]([O-])c1ccccc1O | inactive | –
[O-][Cl+]O | inactive | –
